Shown are actives, neighbours in structure and some others; about 3% of the full set was active somewhere.
PPC-1+TRAIL kill = compounds killing PPC-1 cancer cells with TRAIL present, primary screen, TRAIL potentiator project, ATPLite luminescence, uHTS; PPC-1 cells + TRAIL, ATPLite viability luminescence; cell killing (% activity), % at 4 µM or 5 µM; actives 0.41% (n = 220,000); AID 1443, 2008;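 active = cell killing above 50% in the first pass at 4 µM, then a duplicate retest at 5 µM averaging 50% or more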;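 note: plate controls were cells with TRAIL plus DMSO for no effect and medium-only wells lacking cells for full effect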
TRAIL sens C8 = viability loss with TRAIL in NB7+C8 cells, primary screen, TRAIL sensitizer project, cell-based, ATPlite luminescence; inhibition (viability loss, TRAIL sensitization), % at 10 µM; actives 1% (n = 360,000); AID 624354, 2012;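 active = compounds causing at least 50% loss of cell viability in the single-dose screen, relative to plate controls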
SENP8 block-1 = human SENP8 protease inhibitors, primary screen, biochemical, fluorescence, Nedd8 protein substrate, uHTS; Sentrin-specific protease 8 (Homo sapiens), Q96LD8; recombinant SENP8; inhibition, % at 20 µM; actives 0.64% (n = 360,000); AID 602440, 2012; in the data active = inhibition mostly above about 40%, no sharp cut-off; inactive = mostly below about 27%
Target sequence (Q96LD8 whole entry, looked up): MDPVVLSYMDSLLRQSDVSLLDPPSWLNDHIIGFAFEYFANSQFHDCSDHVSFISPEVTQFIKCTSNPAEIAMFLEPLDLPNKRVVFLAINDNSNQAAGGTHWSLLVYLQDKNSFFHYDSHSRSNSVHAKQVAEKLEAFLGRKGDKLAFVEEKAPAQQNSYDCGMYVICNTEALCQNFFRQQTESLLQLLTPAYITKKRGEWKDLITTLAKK
SENP8 block-2 = SENP8 protease inhibitors, primary screen, biochemical, luminescence. Sentrin-specific protease 8 (Homo sapiens), Q96LD8. purified SENP8, Z-RLRGG-aminoluciferin cleavage. inhibition, % at 10 µM. actives 1.2% (n = 330,000). AID 2540, 2010; in the data active = inhibition above about 50%
SENP7 block = SENP7 protease inhibitors, primary screen, biochemical, luminescence, uHTS; recombinant SENP7, Z-RLRGG-aminoluciferin luminescence, 40 min; Sentrin-specific protease 7 (Homo sapiens), Q9BQF6; AID 434973, 2010; inhibition, % at 5 µM; actives 1.5% (n = 330,000);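 active = inhibition above about 50% at the single test dose, limit read from the data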;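 note: plate controls were DMSO with enzyme for no effect and no enzyme buffer wells for full effect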
SENP6 inh = SENP6 protease inhibitors, primary screen, biochemical, luminescence, uHTS. Sentrin-specific protease 6 (Homo sapiens), Q9GZR1. Recombinant SENP6 catalytic domain, aminoluciferin luminescence. inhibition, % at 10 µM. actives 1.8% (n = 330,000). AID 2599, 2010;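 active = inhibition above about 50% at the single tested dose, limit read from the data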;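 note: plate controls were DMSO wells with enzyme for no effect and DMSO wells lacking enzyme for full effect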
SENP8 confirm = SENP8 protease inhibitors, retest, confirmation, biochemical, luminescence, single concentration; inhibition, % at 12.5 µM; Recombinant SENP8, Z-RLRGG-aminoluciferin luminescence, 60 min; actives 40% (n = 6,200); shares compounds with SENP7 block; AID 488912, 2010;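 active = mean inhibition across replicates above about 50%, limit read from the data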
SENP6 conf = SENP6 protease inhibitors, confirmation, biochemical, luminescence, single concentration. shares compounds with SENP7 block. recombinant SENP6, Z-RLRGG-aminoluciferin luminescence. inhibition, % at 12.5 µM. actives 58% (n = 6,200)
SENP7 confirm = SENP7 protease inhibitors, retest, confirmation, biochemical, luminescence, single concentration; shares compounds with SENP7 block; recombinant SENP7, Z-RLRGG-aminoluciferin luminescence, 40 min; inhibition, % at 12.5 µM; actives 69% (n = 6,200)
Casp3 SENP sel = caspase-3 protease inhibitors, confirmation, selectivity assay for SENP inhibitor project, biochemical, single concentration; shares compounds with SENP7 block; purified caspase-3, Z-DEVD-aminoluciferin luminescence, 60 min; inhibition, % at 12.5 µM; actives 60% (n = 6,200); AID 488918, 2010;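 active = mean inhibition above about 50%, limit read from the data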;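 note: plate controls were enzyme with DMSO for no effect and wells without caspase-3 for full effect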
Target sequence (P42574 28-227 limits assumed): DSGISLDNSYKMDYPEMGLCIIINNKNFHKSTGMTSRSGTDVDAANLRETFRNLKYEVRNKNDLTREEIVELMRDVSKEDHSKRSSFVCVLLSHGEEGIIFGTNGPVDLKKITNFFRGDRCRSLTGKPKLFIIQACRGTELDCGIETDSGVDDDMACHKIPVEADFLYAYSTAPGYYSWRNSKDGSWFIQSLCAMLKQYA
SENP luc ctr = luminescence interference (SENP counter-screen); shares compounds with SENP7 block; Pre-incubated SENP8/Z-RLRGG-aminoluciferin, luciferase luminescence interference; inhibition, % at 12.5 µM; actives 39% (n = 6,200); AID 488919;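 active = mean inhibition above about 50% when retested at one dose, limit read from the data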;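 note: plate controls were DMSO wells with completed reaction for no effect and substrate without enzyme for full effect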
* marks the source's active call; other numbers are inactive results.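 Rule for the calls, unless noted: active = mean inhibition above about 50% in the one-dose retest (limit read from the data); inactive = the rest.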

For CC1(C(=O)NC2CCCCC2)CCC(=O)N1CCOc1ccccc1 (centres undefined) the results were TRAIL sens C8 -11.6 and SENP8 block-1 24.9.
Screening COc1ccc(-c2cn3cc(C(=O)NN)ccc3n2)cc1 returned PPC-1+TRAIL kill 38.9, TRAIL sens C8 48.5, SENP8 block-1 -432.3, SENP8 block-2 -9.9, SENP7 block -1.9 and SENP6 inh -20.6.
CN(C)c1ccc(/C=C/C(=O)c2cccc(Br)c2)cc1 was read as PPC-1+TRAIL kill 10.1, TRAIL sens C8 27.1, SENP8 block-1 -37.8, SENP8 block-2 17.5, SENP7 block 26.8, SENP6 inh 52.2*, SENP8 confirm 36.8, SENP6 conf 38.5, SENP7 confirm 27.7, Casp3 SENP sel 21.0 and SENP luc ctr 13.0.
For CSc1nsc(/C=C/Nc2cccc(Cl)c2)c1C#N the results were PPC-1+TRAIL kill 4.5, TRAIL sens C8 6.3, SENP8 block-1 -184.5, SENP8 block-2 30.4, SENP7 block 10.2, SENP6 inh 67.0*, SENP8 confirm -18.4, SENP6 conf -9.8, SENP7 confirm -2.5, Casp3 SENP sel -0.3 and SENP luc ctr -4.9.
For CCOc1ccccc1-n1c(SCC(=O)N2CCOCC2)nc2ccccc2c1=O the results were TRAIL sens C8 -23.5, SENP8 block-1 3.6, SENP8 block-2 -4.7, SENP7 block -12.9 and SENP6 inh 6.3.
`Cc1ccc2c(c1)N=C(c1ccc(F)cc1)CO2` gave PPC-1+TRAIL kill 29.9, TRAIL sens C8 -7.5, SENP8 block-1 -155.6, SENP8 block-2 95.0*, SENP7 block 97.4*, SENP6 inh 97.8*, SENP8 confirm 4.4, SENP6 conf 97.0*, SENP7 confirm 102.2*, Casp3 SENP sel 90.6* and SENP luc ctr 49.9.
COCCCNC(=O)c1c[nH]c2ccc(S(=O)(=O)N3CCc4ccccc43)cc2c1=O was read as PPC-1+TRAIL kill 21.9, TRAIL sens C8 23.1, SENP8 block-1 2.5, SENP8 block-2 -0.1, SENP7 block 10.5 and SENP6 inh -3.0.
For Cc1c(C(=O)O)cccc1-c1ccc(/C=C2\SC(=O)NC2=O)o1 the results were TRAIL sens C8 4.4, SENP8 block-1 -149.1, SENP8 block-2 97.6*, SENP7 block 90.8*, SENP6 inh 97.8*, SENP8 confirm 98.7*, SENP6 conf 99.9*, SENP7 confirm 103.0*, Casp3 SENP sel 97.4* and SENP luc ctr 97.3*.
Screening COc1cc(/C=C2/C(=O)N(c3ccc(C(=O)O)cc3)N=C2C)cc(OC)c1O returned TRAIL sens C8 0.7, SENP8 block-1 24.4, SENP8 block-2 7.5, SENP7 block 47.2 and SENP6 inh 30.6.
`CCCC(=O)Nc1nc2ccc(OCC)cc2s1` gave PPC-1+TRAIL kill 0.5, TRAIL sens C8 21.1, SENP8 block-1 -1.6, SENP8 block-2 -5.8, SENP7 block -14.6 and SENP6 inh -10.5.
